Several values for one entry are separate records, joined by “and”; a condition that tells them apart may be missing. Equal entries are not always repeated. Records with an inconclusive call do not appear. Some structures have more than one record in an assay (separate samples or runs), and their calls can disagree. Activity calls are given as the source filed them. The calls were made as follows, unless noted: active = hit-call score of the fitted dose curve at least 0.9, where 1 is the maximum; inactive = score below 0.9.
Experiments:
[1] = read-out: Interleukin-1 alpha (IL1a), IL1A (gene 3552); assay: BSK_LPS_IL1a: BioMAP Diversity Plus: LPS Assay for Interleukin-1 alpha (IL1a) Biomarker Activity (AID 2283080); conditions: primary human HUVEC with PBMC; actives raise or lower the signal
How it was run: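 Readout is IL-1a level by ELISA, 24 h post-dose, fitted as gain or loss relative to DMSO. System: LPS-activated human primary co-culture of vascular endothelium and peripheral blood mononuclear cells, with parallel SRB total-protein cytotoxicity.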

[2] = read-out: Monocyte Chemoattractant Protein-1 (MCP1), CCL2 (gene 6347); assay: BSK_LPS_MCP1: BioMAP Diversity Plus: LPS Assay for Monocyte Chemoattractant Protein-1 (MCP1) Biomarker Activity (AID 2283081); conditions: primary human HUVEC with PBMC; actives raise or lower the signal;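 as to AC50: co-culture stimulated with LPS; secreted MCP-1 protein quantified by ELISA in culture supernatant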
How it was run: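 Secreted MCP-1 read by ELISA at 24 h post-dosing in an LPS-activated co-culture of endothelial cells with peripheral blood mononuclear cells. Fits run in both directions, DMSO as baseline; parallel SRB staining tracks overt cytotoxicity.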

[3] = BSK_LPS_PGE2: BioMAP Diversity Plus: LPS Assay for Prostaglandin E2 (PGE2) Biomarker Activity (AID 2283082); conditions: primary human HUVEC with PBMC; actives raise or lower the signal;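 as to AC50: secreted prostaglandin E2 measured by ELISA in LPS-stimulated co-culture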
How it was run: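 Primary human endothelial cells and blood mononuclear cells, co-cultured with LPS, receive test chemical; PGE2 ELISA follows at 24 h, with SRB-stained parallel cultures flagging cytotoxicity.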

[4] = read-out: Macrophage colony-stimulating factor (MCSF), CSF1 (gene 1435); assay: BSK_LPS_MCSF: BioMAP Diversity Plus: LPS Assay for Macrophage colony-stimulating factor (MCSF) Biomarker Activity (AID 2283083); conditions: primary human HUVEC with PBMC; actives raise or lower the signal
How it was run: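 Bidirectional fitting against DMSO was applied to M-CSF levels read by ELISA at 24 h post-dose. The system pairs human umbilical vein endothelium with peripheral blood mononuclear cells; parallel SRB staining tracked cytotoxicity.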

[5] = read-out: Tissue Factor, F3 (gene 2152); assay: BSK_LPS_TissueFactor: BioMAP Diversity Plus: LPS Assay for Tissue Factor Biomarker Activity (AID 2283084); conditions: primary human HUVEC with PBMC; actives raise or lower the signal
How it was run: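 Compound was added to an endothelial cell/PBMC co-culture, and after 24 h tissue factor (CD142) was read by ELISA. Gain or loss of signal was fitted against a DMSO baseline, and parallel SRB staining (560 nm) tracked overt cytotoxicity.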

[6] = read-out: Tumor necrosis factor (Homo sapiens) (UniProt P01375); assay: BSK_LPS_TNFa: BioMAP Diversity Plus: LPS Assay for Tumour Necrosis Factor alpha (TNFa) Biomarker Activity (AID 2283085); conditions: primary human HUVEC with PBMC; actives raise or lower the signal;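 as to AC50: TNFa protein level quantified by ELISA in the co-culture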
How it was run: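 ELISA-based TNFa endpoint in a human endothelial–PBMC co-culture sampled 24 h post-exposure. Curves were fitted in both directions using DMSO as baseline of activity.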

[7] = read-out: Vascular cell adhesion molecule 1 (VCAM1), VCAM1 (gene 7412); assay: BSK_LPS_VCAM1: BioMAP Diversity Plus: LPS Assay for Vascular cell adhesion molecule 1 (VCAM1) Biomarker Activity (AID 2283086); conditions: primary human HUVEC with PBMC; actives raise or lower the signal
How it was run: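 Measured by ELISA: VCAM-1 in LPS-activated HUVEC/PBMC co-cultures 24 h after treatment. Values reflect bidirectional fitting with DMSO as baseline.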

CD38, CD38 (gene 952) = assay: BSK_SAg_CD38: BioMAP Diversity Plus: SAg Assay for CD38 Biomarker Activity (AID 2283087); conditions: primary human HUVEC with PBMC; actives raise or lower the signal
How it was run: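 Measures CD38 on a human endothelial/PBMC co-culture driven by SEB and TSST-1, 24 h after compound exposure, using ELISA with fluorescence detection; DMSO defines baseline for bidirectional curve fitting.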

CD40, CD40 (gene 958) = assay: BSK_SAg_CD40: BioMAP Diversity Plus: SAg Assay for CD40 Biomarker Activity (AID 2283088); conditions: primary human HUVEC with PBMC; actives raise or lower the signal
How it was run: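 CD40 is measured by fluorescence ELISA in an endothelial/PBMC primary human co-culture at 24 h post-dose. Fitting is bidirectional, DMSO baseline. Parallel SRB staining (560 nm) flags cytotoxicity.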

CD69, CD69 (gene 969) = assay: BSK_SAg_CD69: BioMAP Diversity Plus: SAg Assay for CD69 Biomarker Activity (AID 2283089); conditions: primary human HUVEC with PBMC; actives raise or lower the signal;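 as to AC50: cell surface CD69 protein quantified by ELISA with fluorescence detection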
How it was run: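 ELISA, fluorescence read-out: CD69 on human umbilical vein endothelial cell + PBMC co-culture, 24 h post-dosing. Gain or loss of signal fitted bidirectionally against DMSO baseline.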

[8] = read-out: E-selectin (Homo sapiens) (UniProt P16581); assay: BSK_SAg_Eselectin: BioMAP Diversity Plus: SAg Assay for Eselectin Biomarker Activity (AID 2283091); conditions: primary human HUVEC with PBMC; actives raise or lower the signal
How it was run: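 Cell-surface E-selectin is read by ELISA at 24 h in the SAg co-culture of HUVEC and PBMC. Curves are fitted in both directions relative to DMSO. Parallel SRB total-protein staining tracks overt toxicity.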

[9] = read-out: Monokine induced gamma interferon (MIG), CXCL9 (gene 4283); assay: BSK_SAg_MIG: BioMAP Diversity Plus: SAg Assay for Monokine induced gamma interferon (MIG) Biomarker Activity (AID 2283092); conditions: primary human HUVEC with PBMC; actives raise or lower the signal
How it was run: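 ELISA readout of MIG/CXCL9; primary human umbilical vein endothelial cells co-cultured with peripheral blood mononuclear cells; 24 h post-dose; gain/loss fit vs DMSO baseline.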

[10] = BSK_SAg_PBMCCytotoxicity: PBMC Cytotoxicity Assessment in the BioMAP Diversity Plus: SAg Assay (AID 2283093); conditions: primary human HUVEC with PBMC;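 also: PBMC viability measured as Alamar Blue reduction fluorescence at 546/580 nm; fitted both ways against DMSO so a hit may be loss or gain of signal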;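 as to AC50: PBMC superantigen activated with SEB plus TSST-1 one hour after compound addition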
How it was run: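 Alamar Blue reduction (6 h, 546/580 nm) reports PBMC cytotoxicity after 90 h superantigen activation (SEB, TSST-1; 20 ng/mL final each) with 1 h compound pre-treatment. Gain or loss of signal fitted versus DMSO.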

[11] = read-out: Interleukin-8 (IL8), CXCL8 (gene 3576); assay: BSK_SAg_IL8: BioMAP Diversity Plus: SAg Assay for Interleukin-8 (IL8) Biomarker Activity (AID 2283094); conditions: primary human HUVEC with PBMC; actives raise or lower the signal
How it was run: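 Primary human endothelial cells with PBMC, exposed 24 h; IL-8 determined by ELISA, analysed bidirectionally relative to DMSO.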

[12] = BSK_SAg_Proliferation: Cell Proliferation Assessment in the BioMAP Diversity Plus: SAg Assay (AID 2283095); conditions: primary human HUVEC with PBMC;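 also: relative cell number as total protein by SRB absorbance in sub-confluent culture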
How it was run: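 A human primary co-culture of umbilical vein endothelium and blood mononuclear cells receives compound; relative cell number is quantified at 96 h by SRB staining and 560 nm absorbance, with DMSO-referenced bidirectional curve fitting.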

[13] = BSK_SAg_SRB: Viability Assessment in the BioMAP Diversity Plus: SAg Assay (AID 2283096); conditions: primary human HUVEC with PBMC;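 also: cells read one day after compound addition; hits may be either gain or loss of signal compared with DMSO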
How it was run: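 This overt-cytotoxicity endpoint quantifies protein in human endothelial/PBMC co-cultures at 24 h using SRB absorbance (560 nm) after trichloroacetic acid fixation. Values reflect signal change from the DMSO negative control, fitted bidirectionally.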

[14] = read-out: Monocyte Chemoattractant Protein-1 (MCP1), CCL2 (gene 6347); assay: BSK_SAg_MCP1: BioMAP Diversity Plus: SAg Assay for Monocyte Chemoattractant Protein-1 (MCP1) Biomarker Activity (AID 2283090); conditions: primary human HUVEC with PBMC; actives raise or lower the signal
How it was run: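 Values derive from bidirectional fitting of ELISA-measured MCP1 against DMSO controls. Readings were taken 24 h after dosing human vascular endothelial cells co-cultured with peripheral blood mononuclear cells under superantigen stimulation.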

[15] = molecular target: human CYP2D6, CYP2D6 (gene 1565) (UniProt P10635); assay: NVS_ADME_hCYP2D6: NovaScreen (NVS) CYP450-related Enzyme Activity (ADME) Assay for human CYP2D6 (AID 2283107; active = hit-call score of the fitted dose curve at least 0.9, where 1 is the maximum)
Chain of human CYP2D6, CYP2D6 (gene 1565) (P10635 whole entry, looked up): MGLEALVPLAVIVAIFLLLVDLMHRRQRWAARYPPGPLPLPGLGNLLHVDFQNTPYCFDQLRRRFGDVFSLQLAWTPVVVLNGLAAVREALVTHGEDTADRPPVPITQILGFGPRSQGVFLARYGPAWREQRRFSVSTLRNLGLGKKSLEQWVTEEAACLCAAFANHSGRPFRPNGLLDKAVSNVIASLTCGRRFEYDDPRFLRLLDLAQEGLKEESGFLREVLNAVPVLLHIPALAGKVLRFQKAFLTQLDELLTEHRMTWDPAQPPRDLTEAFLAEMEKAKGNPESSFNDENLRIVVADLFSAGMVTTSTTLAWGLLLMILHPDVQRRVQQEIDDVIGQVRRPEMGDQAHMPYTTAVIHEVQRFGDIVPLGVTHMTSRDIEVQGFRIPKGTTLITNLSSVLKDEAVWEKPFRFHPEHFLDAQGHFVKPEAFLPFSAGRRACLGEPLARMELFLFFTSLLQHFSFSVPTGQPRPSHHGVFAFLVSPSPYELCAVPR
How it was run: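 Fluorescence readout of recombinant CYP2D6 (insect-cell derived) activity after 1 h incubation with test chemical. Acetonitrile served as baseline, loss-of-signal direction. Single-concentration duplicate screening at 10 uM preceded concentration-response retesting.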

[16] = molecular target: human CYP2C9, CYP2C9 (gene 1559) (UniProt P11712); assay: NVS_ADME_hCYP2C9: NovaScreen (NVS) CYP450-related Enzyme Activity (ADME) Assay for human CYP2C9 (AID 2283108; active = hit-call score of the fitted dose curve at least 0.9, where 1 is the maximum)
Chain of human CYP2C9, CYP2C9 (gene 1559) (P11712 whole entry, looked up): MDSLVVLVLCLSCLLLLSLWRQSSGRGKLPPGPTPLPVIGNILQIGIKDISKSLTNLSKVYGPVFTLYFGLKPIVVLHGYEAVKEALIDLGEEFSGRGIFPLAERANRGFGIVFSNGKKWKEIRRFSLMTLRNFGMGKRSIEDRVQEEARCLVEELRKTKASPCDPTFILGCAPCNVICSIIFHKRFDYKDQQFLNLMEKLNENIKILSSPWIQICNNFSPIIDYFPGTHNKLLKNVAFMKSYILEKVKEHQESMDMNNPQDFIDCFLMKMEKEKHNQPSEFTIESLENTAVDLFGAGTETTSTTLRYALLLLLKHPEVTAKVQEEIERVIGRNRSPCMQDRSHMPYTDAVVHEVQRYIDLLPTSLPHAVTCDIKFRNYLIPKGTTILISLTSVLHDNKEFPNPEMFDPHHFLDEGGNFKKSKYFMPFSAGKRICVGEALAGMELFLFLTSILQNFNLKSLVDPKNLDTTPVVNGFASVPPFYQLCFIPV
How it was run: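 Cell-free assay of recombinant human CYP2C9 produced in Sf9 cells, with enzyme activity read by fluorescence intensity 0.75 h after compound addition. Loss of signal versus an acetonitrile negative control indicates inhibition. Primary screen used 10 uM in duplicate; actives were retested in concentration series.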

Chain of E-selectin (Homo sapiens) (P16581 whole entry, looked up): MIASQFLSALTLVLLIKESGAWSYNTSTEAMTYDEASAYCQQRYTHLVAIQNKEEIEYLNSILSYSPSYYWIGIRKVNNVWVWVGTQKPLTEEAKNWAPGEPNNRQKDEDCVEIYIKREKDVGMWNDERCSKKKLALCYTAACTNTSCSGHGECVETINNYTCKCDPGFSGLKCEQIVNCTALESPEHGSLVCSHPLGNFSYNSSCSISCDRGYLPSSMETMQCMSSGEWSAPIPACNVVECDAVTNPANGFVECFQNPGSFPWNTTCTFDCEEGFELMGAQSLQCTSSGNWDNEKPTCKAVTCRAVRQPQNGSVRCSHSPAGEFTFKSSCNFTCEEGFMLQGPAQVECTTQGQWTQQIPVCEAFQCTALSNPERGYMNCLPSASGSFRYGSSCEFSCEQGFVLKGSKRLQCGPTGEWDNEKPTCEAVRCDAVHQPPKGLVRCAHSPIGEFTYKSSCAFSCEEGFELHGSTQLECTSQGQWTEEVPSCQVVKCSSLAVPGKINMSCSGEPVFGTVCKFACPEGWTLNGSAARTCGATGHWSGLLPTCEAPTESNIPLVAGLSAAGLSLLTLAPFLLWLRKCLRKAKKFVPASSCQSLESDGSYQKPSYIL
Chain of Tumor necrosis factor (Homo sapiens) (P01375 whole entry, looked up): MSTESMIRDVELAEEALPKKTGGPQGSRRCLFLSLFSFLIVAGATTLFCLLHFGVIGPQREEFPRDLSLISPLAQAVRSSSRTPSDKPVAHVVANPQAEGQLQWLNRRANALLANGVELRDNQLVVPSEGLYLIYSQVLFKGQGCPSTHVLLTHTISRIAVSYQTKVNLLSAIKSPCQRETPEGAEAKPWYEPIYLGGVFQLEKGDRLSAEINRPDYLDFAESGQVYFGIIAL

For `CS(C)(=O)=O`, the outcome [1] was “inactive”, the outcome [2] was “inactive” and the outcome [3] was “inactive”. The outcome [4] was “inactive”, the outcome [5] was “inactive” and the outcome [6] was “inactive”. For the same compound, the outcome [7] was “inactive”, the outcome (CD38, CD38 (gene 952)) was “inactive” and the outcome (CD40, CD40 (gene 958)) was “inactive”. For the same compound, the outcome (CD69, CD69 (gene 969)) was “inactive”, the outcome [8] was “inactive” and the outcome [9] was “inactive”. For the same compound, the outcome [10] was “inactive”, the outcome [11] was “inactive” and the outcome [12] was “inactive”. The outcome [13] was “inactive”.
In the case of `N=C(N)C(F)(F)C(F)(F)C(F)(F)C(F)(F)C(F)(F)C(F)(F)C(F)(F)F`, the AC50 [2] is reported as 45.8 µM (active), the outcome [2] is reported as “inactive” and the outcome [3] is reported as “inactive”. The AC50 [4] was 47 µM (active), the outcome [4] was “inactive” and the outcome [5] was “inactive”. The AC50 [6] was 33.1 µM (active), the outcome [6] was “inactive” and the AC50 [7] was 40.3 µM (active). For the same compound, the outcome [7] was “inactive”, the AC50 (CD38, CD38 (gene 952)) was 53.6 µM (active) and the outcome (CD38, CD38 (gene 952)) was “inactive”. For the same compound, the AC50 (CD40, CD40 (gene 958)) was 54.7 µM (active), the outcome (CD40, CD40 (gene 958)) was “inactive” and the AC50 [8] was 48.3 µM (active). For the same compound, the outcome [8] was “inactive”, the AC50 [9] was 55.4 µM (active) and the outcome [9] was “inactive”. The AC50 [10] was 45.9 µM (active) and 55.1 µM (active), the AC50 [11] was 55.1 µM (active) and the outcome [11] was “inactive”. For the same compound, the AC50 [12] was 45 µM (active) and 47.4 µM (active), the AC50 [13] was 53 µM (active) and the outcome [13] was “inactive”.
With `FC(F)(F)C(F)(F)C(F)(F)C(F)(F)C(F)(F)C(F)(F)C(F)(F)I` the outcome [1] was “inactive”, the outcome [2] was “inactive” and the outcome [3] was “inactive”. The outcome [4] was “inactive”, the outcome [5] was “inactive” and the outcome [6] was “inactive”. For the same compound, the outcome [7] was “inactive”, the outcome (CD38, CD38 (gene 952)) was “inactive” and the outcome (CD40, CD40 (gene 958)) was “inactive”. The outcome [8] was “inactive”, the outcome [9] was “inactive” and the outcome [10] was “inactive”. For the same compound, the outcome [11] was “inactive”, the outcome [12] was “inactive” and the outcome [13] was “inactive”.
In the case of `CCc1ccc(C(c2ccc(CC)cc2)C(Cl)Cl)cc1`, the AC50 [1] is reported as 20 µM (active), the AC50 [2] is reported as 31.4 µM (active) and the AC50 [3] is reported as 0.158 µM (active). The AC50 [4] was 20 µM (active), the outcome [5] was “inactive” and the AC50 [6] was 29.9 µM (active). The AC50 [7] was 27.2 µM (active), the AC50 (CD38, CD38 (gene 952)) was 27.7 µM (active) and the AC50 (CD40, CD40 (gene 958)) was 28.9 µM (active). The AC50 (CD69, CD69 (gene 969)) was 15.1 µM (active), the AC50 [14] was 31.8 µM (active) and the AC50 [8] was 26 µM (active). For the same compound, the AC50 [9] was 33.6 µM (active), the AC50 [10] was 14.5 µM (active) and the outcome [11] was “inactive”. For the same compound, the AC50 [12] was 8.44 µM (active) and the AC50 [13] was 29.1 µM (active).
With `Oc1ccc(Nc2ccccc2)cc1` the outcome [1] was “inactive”, the outcome [2] was “inactive” and the AC50 [3] was 0.668 µM (active). For the same compound, the outcome [4] was “inactive”, the outcome [5] was “inactive” and the outcome [6] was “inactive”. The AC50 [7] was 20 µM (active), the AC50 (CD38, CD38 (gene 952)) was 20 µM (active) and the AC50 (CD40, CD40 (gene 958)) was 8.57 µM (active). For the same compound, the AC50 (CD69, CD69 (gene 969)) was 14 µM (active), the AC50 [8] was 25.1 µM (active) and the outcome [9] was “inactive”. For the same compound, the AC50 [10] was 3.57 µM (active), the outcome [11] was “inactive” and the AC50 [12] was 3.84 µM (active). The outcome [13] was “inactive”, the outcome [15] was “inactive” and the AC50 [16] was 0.451 µM (active).
With `FC(F)(F)C(F)(F)C(F)(F)C(F)(F)CCI` the outcome [1] was “inactive”, the outcome [2] was “inactive” and the outcome [3] was “inactive”. For the same compound, the outcome [4] was “inactive”, the outcome [5] was “inactive” and the outcome [6] was “inactive”. For the same compound, the outcome [7] was “inactive”, the outcome (CD38, CD38 (gene 952)) was “inactive” and the outcome (CD40, CD40 (gene 958)) was “inactive”. For the same compound, the outcome [14] was “inactive”, the outcome [8] was “inactive” and the outcome [9] was “inactive”. For the same compound, the AC50 [10] was 41.9 µM (active), the outcome [10] was “inactive” and the outcome [11] was “inactive”. The AC50 [12] was 30 µM (active) and the outcome [13] was “inactive”.

— PubChem BioAssay (EPA / NIEHS)
